# Results taken from the supplement of paper PMC8728848.
# Many of the other results were omitted from the sample, so the strongest signals are more common in it than they were.
# B1: ZG-16 (Homo sapiens), O60844 (protein)
# chain: IQARSSSYSGEYGSGGGKRFSHSGNQLDGPITALRVRVNTYYIVGLQVRYGKVWSDYVGGRNGDLEEIFLHPGESVIQVSGKYKWYLKKLVFVTDKGRYLSFGKDSGTSFNAVPLHPNTVLRFISGRSGSLIDAIGLHWDVYPTSCSRCSRGSDDDDKAEPRGPTIKPCPPCKCPAPNLLGGPSVFIFPPKIKDVLMISLSPIVTCVVVDVSEDDPDVQISWFVNNVEVHTAQTQTHREDYNSTLRVVSALPIQHQDWMSGKEFKCKVNNKDLPAPIERTISKPKGSVRAPQVYVLPPPEEEMTKKQVTLTCMVTDFMPEDIYVEWTNNGKTELNYKNTEPVLDSDGSYFMYSKLRVEKKNWVERNSYSCSVVHEGLHNHHTTKSFSRTPGKRTYHHHHHHARKLTR
# Assays:
# Test in all cases: glycan array binding signal (z-score within array); higher = stronger binding
# Details in all cases: glycan notation: IUPAC condensed, linker removed
# [1] = target: Fuc(a1-2)Gal(b1-3)[Fuc(a1-4)]GlcNAc(b1-3)[Fuc(a1-3)[Gal(b1-4)]GlcNAc(b1-6)]Gal(b1-4)Glc
# Procedure, shortened: (§1)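 The binding signal is a Z-score computed within each array. Data were drawn from 3228 arrays in the Consortium for Functional Glycomics database, restricted to those with a known protein sequence. Scores were averaged over arrays of the same protein sequence at different concentrations or buffers, and over linkers, and negative values can be taken as non-binding.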
# [2] = target: Fuc(a1-2)Gal(b1-4)GlcNAc6S
# Procedure, shortened: as §1
# Fuc(a1-2)[Gal(a1-3)]Gal = target: Fuc(a1-2)[Gal(a1-3)]Gal
# Procedure, shortened: as §1
# [3] = target: Fuc(a1-3)[Gal(b1-4)]GlcNAc(b1-2)Man(a1-3)[Fuc(a1-3)[Gal(b1-4)]GlcNAc(b1-2)Man(a1-6)]Man(b1-4)GlcNAc(b1-4)GlcNAc
# Procedure, shortened: as §1
# [4] = target: Gal(a1-3)Gal(b1-4)[Fuc(a1-3)]GlcNAc(b1-2)Man(a1-3)[Gal(a1-3)Gal(b1-4)[Fuc(a1-3)]GlcNAc(b1-2)Man(a1-6)]Man(b1-4)GlcNAc(b1-4)GlcNAc
# Procedure, shortened: as §1
# [5] = target: Gal(a1-4)Gal(b1-4)GlcNAc(b1-2)Man(a1-3)[Gal(a1-4)Gal(b1-4)GlcNAc(b1-2)Man(a1-6)]Man(b1-4)GlcNAc(b1-4)GlcNAc
# Procedure, shortened: as §1
# Gal(b1-3)Gal = target: Gal(b1-3)Gal
# Procedure, shortened: as §1
# [6] = target: Gal(b1-3)GalNAc(a1-3)[Fuc(a1-2)]Gal(b1-4)Glc
# Procedure, shortened: as §1
# [7] = target: Gal(b1-3)GlcNAc(b1-2)Man(a1-3)[Gal(b1-3)GlcNAc(b1-2)Man(a1-6)]Man(b1-4)GlcNAc(b1-4)GlcNAc
# Procedure, shortened: as §1
# [8] = target: Gal(b1-3)GlcNAc(b1-3)Gal(b1-4)Glc
# Procedure, shortened: as §1
# [9] = target: Gal(b1-4)GlcNAc(b1-2)Man(a1-3)[Man(a1-6)]Man(b1-4)GlcNAc(b1-4)GlcNAc
# Procedure, shortened: as §1
# [10] = target: Gal(b1-4)GlcNAc(b1-2)[Gal(b1-4)GlcNAc(b1-4)]Man(a1-3)[Gal(b1-4)GlcNAc(b1-2)Man(a1-6)]Man(b1-4)GlcNAc(b1-4)GlcNAc
# Procedure, shortened: as §1
# Gal6S(b1-4)Glc6S = target: Gal6S(b1-4)Glc6S
# Procedure, shortened: as §1
# GlcNAc(b1-3)Gal = target: GlcNAc(b1-3)Gal
# Procedure, shortened: as §1
# [11] = target: Man(a1-2)Man(a1-2)Man(a1-3)Man
# Procedure, shortened: as §1
# [12] = target: Man(a1-2)Man(a1-2)Man(a1-6)[Man(a1-3)]Man
# Procedure, shortened: as §1
# Man(a1-2)Man(a1-3)Man = target: Man(a1-2)Man(a1-3)Man
# Procedure, shortened: as §1
# [13] = target: Man(a1-2)Man(a1-3)[Man(a1-2)Man(a1-6)]Man
# Procedure, shortened: as §1
# [14] = target: Man(a1-2)Man(a1-3)[Man(a1-2)Man(a1-6)]Man(a1-6)[Man(a1-2)Man(a1-2)Man(a1-3)]Man
# Procedure, shortened: as §1
# [15] = target: Man(a1-2)Man(a1-6)[Man(a1-3)]Man(a1-6)[Man(a1-2)Man(a1-2)Man(a1-3)]Man
# Procedure, shortened: as §1
# Man(a1-3)[Man(a1-6)]Man = target: Man(a1-3)[Man(a1-6)]Man
# Procedure, shortened: as §1
# [16] = target: Man(a1-3)[Man(a1-6)]Man(b1-4)GlcNAc(b1-4)GlcNAc
# Procedure, shortened: as §1
# [17] = target: Neu5Ac(a2-3)Gal(b1-3)[Fuc(a1-4)]GlcNAc
# Procedure, shortened: as §1
# [18] = target: Neu5Ac(a2-3)Gal(b1-4)GlcNAc
# Procedure, shortened: as §1
# [19] = target: Neu5Ac(a2-3)Gal(b1-4)[Fuc(a1-3)]GlcNAc(b1-3)Gal
# Procedure, shortened: as §1
# [20] = target: Neu5Ac(a2-3)[GalNAc(b1-4)]Gal(b1-4)Glc
# Procedure, shortened: as §1
# [21] = target: Neu5Ac(a2-6)Gal(b1-4)GlcNAc(b1-2)Man(a1-6)Man(b1-4)GlcNAc(b1-4)GlcNAc
# Procedure, shortened: as §1
# [22] = target: Neu5Ac(a2-6)Gal(b1-4)GlcNAc(b1-3)Gal(b1-4)GlcNAc(b1-3)Gal(b1-4)GlcNAc
# Procedure, shortened: as §1
# [23] = target: Neu5Ac(b2-6)Gal(b1-4)GlcNAc
# Procedure, shortened: as §1
# [24] = target: Neu5Gc(a2-3)Gal(b1-3)[Fuc(a1-4)]GlcNAc
# Procedure, shortened: as §1
binder,measurement,setting,value
B1,glycan array binding signal (z-score),[1],-0.196
same,glycan array binding signal (z-score),[2],-0.185
same,glycan array binding signal (z-score),Fuc(a1-2)[Gal(a1-3)]Gal,-0.217
same,glycan array binding signal (z-score),[3],0.273
same,glycan array binding signal (z-score),[4],-0.158
same,glycan array binding signal (z-score),[5],-0.205
same,glycan array binding signal (z-score),Gal(b1-3)Gal,-0.222
same,glycan array binding signal (z-score),[6],-0.193
same,glycan array binding signal (z-score),[7],-0.189
same,glycan array binding signal (z-score),[8],-0.226
same,glycan array binding signal (z-score),[9],-0.146
same,glycan array binding signal (z-score),[10],-0.166
same,glycan array binding signal (z-score),Gal6S(b1-4)Glc6S,-0.16
same,glycan array binding signal (z-score),GlcNAc(b1-3)Gal,-0.231
same,glycan array binding signal (z-score),[11],8.34
same,glycan array binding signal (z-score),[12],5.61
same,glycan array binding signal (z-score),Man(a1-2)Man(a1-3)Man,9.52
same,glycan array binding signal (z-score),[13],3.69
same,glycan array binding signal (z-score),[14],1.94
same,glycan array binding signal (z-score),[15],5.95
same,glycan array binding signal (z-score),Man(a1-3)[Man(a1-6)]Man,4.25
same,glycan array binding signal (z-score),[16],-0.183
same,glycan array binding signal (z-score),[17],-0.202
same,glycan array binding signal (z-score),[18],-0.209
same,glycan array binding signal (z-score),[19],-0.127
same,glycan array binding signal (z-score),[20],-0.21
same,glycan array binding signal (z-score),[21],-0.209
same,glycan array binding signal (z-score),[22],-0.182
same,glycan array binding signal (z-score),[23],-0.221
same,glycan array binding signal (z-score),[24],-0.132
